FMDV inh: High Throughput Screening for Foot and Mouth Disease Virus Antivirals; FMDV antiviral cell-based qHTS; Potency, µM (titrated, usually from 57.9 µM), inactives show top-dose activity change, negative = inhibition, hits mostly inhibitors; actives 1.2% (n = 410,000); AID 1159524, 2015; calls by dose curve; tested in HEK293T cells; also: read-out not given here; potency is read from the fitted curve at half-maximal effect; % is scaled to controls: 0 for no effect and ±100 for the full control effect; nearly all actives have a fitted effect of over 45% in size
Cycloheximide cs: Cycloheximide Counterscreen for Small Molecule Inhibitors of Shiga Toxin; actives 12% (n = 300,000); cell reporter, cycloheximide protein synthesis inhibition counterscreen; max response, %; AID 2314, 2010; in the data active = max response mostly above about 13%, no sharp cut-off; inactive = mostly below about 14%; also: read at 38.3 µM for the half of the compounds with a filed dose; 0% is about no effect
Shiga toxin inh: A qHTS for Small Molecule Inhibitors of Shiga Toxin; Vero cells, Shiga toxin protein synthesis inhibition reporter; inhibition, % at 38.7 µM; actives 9.2% (n = 290,000); AID 2315, 2010; in the data active = inhibition mostly above about 28%, no sharp cut-off; inactive = mostly below about 43%; also: 0% is about no effect
HCV inhibitor: qHTS Assay for Inhibitors of Hepatitis C Virus (HCV). Potency, µM (titrated, usually from 41.8 µM), for inactives: at the top dose activity change, negative = inhibition, hits mostly inhibitors. actives 3.4% (n = 340,000). Huh7.5.1 HCVcc-Cre infection, luciferase reporter, 44 h. AID 651820, 2012; active = well fitted inhibition curve with a large enough effect; inconclusive = small, poorly fitted or top-dose-only effect, or another doubt; inactive = no such curve, though single readings can be large or run the other way; also: potency is read from the fitted curve at half-maximal effect; % is scaled to controls: 0 for no effect and ±100 for the full control effect
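1,000 cells/well; 4 h culture; + compound; + HCVcc-Cre (~0.5 moi); 44 h; luciferase substrate, RT 15 min; read 15 sec.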
MARV entry inh: qHTS for inhibitors of binding or entry into cells for Marburg Virus. Marburg virus pseudotyped entry inhibition, cell reporter. Potency, µM (highest dose often 37.8 µM), for the others: at the top dose activity change, negative = inhibition, usual class: inhibitors. actives 1.8% (n = 300,000). AID 540276, 2011; calls by dose curve; tested in HEK293 cells; also: potency is read from the fitted curve at half-maximal effect; % is scaled to controls: 0 for no effect and ±100 for the full control effect
Lassa entry inh: qHTS for Inhibitors of binding or entry into cells for Lassa Virus. Lassa virus pseudotype entry inhibition, cell reporter. Potency, µM (titrated, usually from 37.9 µM), inactives show at the top dose activity change, negative = inhibition, most hits filed as inhibitors. actives 1.2% (n = 300,000); calls by dose curve; tested in HEK293 cells; also: potency is read from the fitted curve at half-maximal effect; % is scaled to controls: 0 for no effect and ±100 for the full control effect; nearly all actives have a fitted effect of over 50% in size
* marks the source's active call; other numbers are inactive results; i = inactive; u = inconclusive; x = no result shown; ! = a repeat was not active; [ ] = remark or other dose. Compounds with a hit are over-represented: about 13% of the library has one in this group of screens.

SMILES	FMDV inh	Cycloheximide cs	Shiga toxin inh	HCV inhibitor	MARV entry inh	Lassa entry inh
CCCCCn1c(=O)[nH]c2cc(C(=O)N3CCN(c4ccc(C(C)=O)cc4)CC3)ccc2c1=O	u	-3	-1	7.9µM*	u	-16%[46.1 µM]
NC(=O)[C@@H]1CCCN1C(=O)c1ccc2oc(CCc3ccccc3)nc2c1	6%	43*	40*	x	13%	-1%
O=C1C(Cl)=C(N2CCCCC2)C(=O)C(Cl)=C1c1cnc(N2CCCCC2)s1	-3%	-3	13	u	u	12µM*
CC1CN(c2ccc([N+](=O)[O-])c(NCCOc3ccccc3)c2)CCN1 (configuration not stated)	7%	-2	-12	10µM*	u	26%[46.1 µM]
COc1ccc(S(=O)(=O)N2CCCC(C(=O)N3CCN(c4ccccc4)CC3)C2)cc1Cl (configuration not stated)	35µM*	-2	-1	u	-22%	u
COc1ccc(NC(=O)c2cc3c(C)nn(-c4ccccc4)c3s2)c(OC)c1	0%	x	x	x	-15%[46.1 µM]	-8%[46.1 µM]
O=C1/C(=C\Nc2ccc(OC(F)(F)F)cc2)CCN1c1ncccn1	27%	18	19	-13%	u	25%
COc1cccc(-c2csc(N3CCN(C(=O)C4CCCCC4)CC3)n2)c1	-21%	-3	2	5%	-25%	u
O=c1oc2ccccc2c2c1C1O[C@](c3ccsc3)(Cc3c1ccc1ccccc31)O2	x	19*	i	x	x	x
CCCNCC1C(Oc2ccc(Cl)cc2Cl)C(=O)N1c1cccc(C)c1C (configuration not stated)	u	-12	-5	32µM*	x	x
COc1ccc(S(=O)(=O)N2CCCC2c2cccs2)cc1 (configuration not stated)	6%	-1	-4	-15%	x	x
Cc1ccc(C(=O)CC(c2cccs2)S(=O)(=O)c2ccc(C)cc2)cc1 (configuration not stated)	7%	23*	38	13%	u	6%
CCCSc1nsc(NC(=O)c2cccnc2OCC)n1	12%	11	22	-19%	x	x
O=c1[nH]c(=O)n(Cc2ccco2)c(O)c1C=NCc1ccc2c(c1)OCO2	0%	4	2	0%	0%	-9%
Cn1c(CNc2ccc(Cl)cc2)nc2ccccc21	-3%	31*	110*	20µM*	-18%	u
COc1cc(NC(=O)c2cccc(C)c2)c(OC)cc1NC(=O)CN1CCOCC1	-2%	7	-15	u	x	x
CCCCOc1ccc(CNC(=O)CCCN2C(=O)CSc3c2c(C)nn3-c2ccccc2)cc1	-16%	x	x	x	x	u
COc1cccc(NC(=O)C2C3CCC4C(CCC32)C4(Cl)Cl)c1 (configuration not stated)	0%	15*	40	-14%	-2%	1%
CC1Cc2ccccc2N1C(=S)NC(=O)c1ccc(Cl)cc1Cl (configuration not stated)	-26%	1	-8	14%	-19%	-12%
COc1ccccc1OCC(=O)NCCSCc1ccc(Cl)cc1	0%	-2	-10	-9%	-15%	6%
O=C(c1ccco1)n1nc(-c2ccccc2)nc1SCc1ccccc1	48%	32	31	6%	4%	-4%
O=C1C(C=NCCCN2CCCC2=O)=C(O)c2ccccc21	47%	40*	102*	-5%	-19%	-23%
CCN(c1cccc(C)c1)S(=O)(=O)c1nnc(NC(=O)c2cccs2)s1	37%	x	x	x	x	10µM*
COc1cccc(NC(=O)c2ccc(-c3ccccc3[N+](=O)[O-])o2)c1	5%	25	37	u	u	u
COc1cccc(CN2CCC(Oc3ccc(C(=O)N4CCCCC4)cc3)CC2)c1	4%	-3	-18	-19%	x	x
SMILES	FMDV inh	Cycloheximide cs	Shiga toxin inh	HCV inhibitor	MARV entry inh	Lassa entry inh
O=C(C1CCN(S(=O)(=O)c2cccnc2)CC1)N1CCN(c2cccc(Cl)c2)CC1	0%	-1	-7	-26%	-1%	x
CN=c1scc(C)n1/N=C/c1ccc(O)c(O)c1O	-24%	-11	-15	-17%	u	1%
COc1ccc(-c2csc(=Nc3ccccc3)n2CCO)cc1F	u	x	x	x	u	-24%[46.1 µM]
Cc1cccc(-c2noc(CNC(=O)c3ccc(C)cc3C)n2)c1	-19%	x	x	x	15%[46.1 µM]	17%[46.1 µM]
O=C(Nc1ccc(Cl)cc1)c1cccc(NC2=NC3CS(=O)(=O)CC3S2)c1 (configuration not stated)	0%	2	-4	3%	x	x
CSCc1ccc(C(=O)OCc2nc3ccccc3s2)o1	23%	x	x	-1%	u	0%[46.1 µM]
S=C(N/N=C/c1ccccc1)N1CCOCC1	38%	40*	57*	-6%	u	u
C/C(=N\NC(=S)Nc1ccc(F)cc1)C1CC1	x	29*	21	6%	19%	0%
O=C(CCN1CCOCC1)c1ccc2c(c1)OCCO2	-3%	1	14	11µM*	4%	-15%
O=C(c1ccc2ccccc2n1)N1CCN(Cc2c(F)cccc2Cl)CC1	-11%	-4	5	-2%	u	-11%
N#CC1=C2N=C(N)c3ccccc3N2C2=C(C(=O)CCC2)C1c1ccc(F)cc1 (configuration not stated)	-10%	11	10	13µM*	x	x
O=C(O)c1cccc(CSc2nnc(Cc3ccccc3)o2)c1	9%	15	44*	u	3%	5%
O=C(CCN1CCc2ccccc2CC1)c1ccc2c(c1)OCCO2	1%	10	4	u	-51%	u
O=C1c2ccccc2CCC12N=NCC2c1ccccc1 (configuration not stated)	48%	0	-3	4%	-22%	u
COc1ccc(OC)c(NC(=O)Nc2cnccn2)c1	-4%	16*	46	-6%	-12%[46.1 µM]	9%[46.1 µM]
COc1ccc(OCC(=O)Nc2ccc(NC(=O)c3cccs3)cc2)cc1	42%	8	26	-22%	-5%[46.1 µM]	x
COc1ccccc1NC(=S)NNC(=O)c1nn(C)c(C)c1Br	58%	52*	109*	34%	14%	7%
CCc1ccc(OCC(=O)Nc2ccncc2)c(Br)c1	8%	30*	x	u	u	-11%[46.1 µM]
COc1ccc(C(CNC(=O)COc2ccc(F)cc2Br)N2CCCC2)cc1 (configuration not stated)	-24%	-6	19	u	4.5µM*	x
CCOC(=O)N1CCN(C(=O)COc2ccccc2[N+](=O)[O-])CC1	-7%	10	-11	15%	5%	6%
Cn1ccsc1=NC(=O)c1ccccc1F	44%	16	41	9%	u	-2%
COc1cc(NC(=O)c2cc([N+](=O)[O-])ccc2NC(=O)CNC2CCCCC2)cc(OC)c1	-6%	0	7	u	-16%[46.1 µM]	-9%
COc1ccc(-c2ccc(CCC(=O)O)n2NC(=O)c2cccs2)cc1	-11%	22*	0	29%	u	7%
C=C(C)CN(CC)C(=O)CN1C(=O)NC2(CCc3ccccc32)C1=O (configuration not stated)	49%	0	-33	2%	-3%[46.1 µM]	12%[46.1 µM]
CC(=O)c1c(C)[nH]c(C(=O)CSc2nc3ccccc3c(=O)n2CCCN2CCOCC2)c1C	-17%	0	20	0%	21µM*	-3%
Cc1cc(-c2nc3ncccc3o2)ccc1N	39%	45*	85*	-15%	-10%[46.1 µM]	11%
Cc1nc(S/C(=C/c2ccc(-c3cc(Cl)ccc3C)o2)C(=O)O)n[nH]1	3%	29*	103*	-5%	x	x
